PLK1 PBD inh – qHTS for Inhibitors of PLK1-PDB (polo-like kinase 1 - polo-box domain): Primary Screen; Serine/threonine-protein kinase PLK1 (Homo sapiens), P53350; Plk1 PBD binding of FITC phosphopeptide, fluorescence polarization; Potency, µM, inactives show max response, negative = inhibition, usual class: inhibitors; 360,000 compounds, 2.8% hits; AID 720504, 2013; note: series mostly up to about 57 µM; % is set by controls: 0 for no effect and ±100 for the full control effect; nearly all actives have a fitted effect of over 65% in size
BAZ2B block – qHTS Assay for Inhibitors of BAZ2B | 360,000 compounds, 4.4% hits | Bromodomain adjacent to zinc finger domain protein 2B (Homo sapiens), Q9UIF8 | Potency, µM (highest dose often 114 µM), without a hit: at the top dose activity change, negative = inhibition, actives largely listed as inhibitors | AlphaScreen BAZ2B-H3K14Ac peptide displacement; note: % is set by controls: 0 for no effect and ±100 for the full control effect; nearly all actives have a fitted effect of over 60% in size
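Multi-concentration screen (max 110 uM) measuring displacement of acetylated histone H3 peptide from BAZ2B by AlphaScreen, using 50 nM protein, 50 nM peptide and 10 ug/mL streptavidin donor plus Ni-chelate acceptor beads.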
VDR inhibitor – Inhibitors of the vitamin D receptor (VDR): qHTS; Vitamin D3 receptor (Homo sapiens), P11473; VDR-SRC2-3 peptide fluorescence polarization, 2 h; Potency, µM, for inactives: max response, negative = inhibition, usual class: inhibitors; 400,000 compounds, 0.93% hits; AID 504847, 2011; note: % is set by controls: 0 for no effect and ±100 for the full control effect
Target sequence (P11473 whole entry, looked up): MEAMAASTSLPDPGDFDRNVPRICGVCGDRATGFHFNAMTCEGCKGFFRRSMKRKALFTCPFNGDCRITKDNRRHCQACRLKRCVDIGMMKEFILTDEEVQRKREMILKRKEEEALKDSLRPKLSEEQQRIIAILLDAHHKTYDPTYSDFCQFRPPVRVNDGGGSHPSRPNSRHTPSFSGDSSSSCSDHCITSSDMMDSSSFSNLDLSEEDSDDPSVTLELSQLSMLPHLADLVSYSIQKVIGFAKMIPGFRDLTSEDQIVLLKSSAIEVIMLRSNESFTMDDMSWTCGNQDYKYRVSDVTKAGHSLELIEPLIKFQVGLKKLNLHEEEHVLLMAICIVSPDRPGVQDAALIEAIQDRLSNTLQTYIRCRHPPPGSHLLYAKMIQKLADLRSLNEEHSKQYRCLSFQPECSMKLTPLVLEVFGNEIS
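Inhibition of the VDR/SRC2-3 peptide interaction is quantified by fluorescence polarization. Compounds (23 nl, pintool) incubate with the reagents for 2 hours at ambient room temperature.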
HP1b binding inh – HTS for Inhibitors of HP1-beta Chromodomain Interactions with Methylated Histone Tails. AlphaScreen HP1-beta / biotin-H3K9me3 peptide binding. 390,000 compounds, 0.56% hits. AID 540317, 2011. Chromobox protein homolog 1 (Homo sapiens), P83916. Potency, µM (highest dose often 114 µM), inactives show top-dose activity change, negative = inhibition, most hits filed as inhibitors; note: nearly all actives have a fitted effect of over 70% in size
Target sequence (P83916 whole entry, looked up): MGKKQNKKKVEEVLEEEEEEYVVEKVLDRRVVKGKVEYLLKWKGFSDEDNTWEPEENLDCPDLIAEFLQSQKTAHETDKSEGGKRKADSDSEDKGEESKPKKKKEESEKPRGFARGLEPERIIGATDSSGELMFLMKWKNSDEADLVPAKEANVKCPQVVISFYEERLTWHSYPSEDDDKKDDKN
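HP1-beta protein (50 nM final) preincubated 30 min at room temperature with biotinylated H3(1-18)K9me3 peptide (50 nM) in PBS pH 7.4, 0.01% Tween-20, then compound added for 30 min. AlphaScreen streptavidin donor/nickel chelate acceptor beads (10 ug/mL final), 30 min dark, luminescence read.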
JMJD2A Tudor inh – qHTS Assay for Inhibitors of JMJD2A-Tudor Domain. Lysine-specific demethylase 4A (Homo sapiens), O75164. AlphaScreen JMJD2A-Tudor / H3K4me3 peptide binding. Potency, µM (series often up to 114 µM), inactives show at the top dose activity change, negative = inhibition, hits mostly inhibitors. 390,000 compounds, 4.4% hits. AID 504339, 2011; note: % is set by controls: 0 for no effect and ±100 for the full control effect; nearly all actives have a fitted effect of over 50% in size
G9a inh – qHTS Assay for Inhibitors of Histone Lysine Methyltransferase G9a; Potency, µM (top dose mostly 102 µM), inactives show at the top dose activity, negative = inhibition, most hits filed as inhibitors; Histone-lysine N-methyltransferase EHMT2 (Homo sapiens), Q96KQ7; 350,000 compounds, 8.8% hits; AID 504332, 2011; G9a H3K9 monomethylation, AlphaScreen, 2 h; note: % is set by controls: 0 for no effect and ±100 for the full control effect; nearly all actives have a fitted effect of over 75% in size
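AlphaScreen detection with an anti-monomethyl H3K9 antibody quantified product after a 2 h room-temperature reaction containing 500 nM biotinylated H3K9 peptide, 20 µM SAM and 20 nM enzyme, which had been preincubated 15 min with compound.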
Active calls of the source: *; i = inactive; ? = inconclusive; · = no result shown; [ ] = another dose, or the depositor's remark. Sampled rows, rich in hits. Any-hit rate of the full collection: about 11%. Calls come from the whole dose curve; as a rule, active = well fitted curve in the direction sought with a large enough effect; inconclusive = small, poorly fitted or top-dose-only effect, or another doubt; inactive = no such curve, though single readings can be large; an effect the other way counts as inactive or inconclusive. Potency is the fitted concentration of half-maximal effect.

SMILES	PLK1 PBD inh	BAZ2B block	VDR inhibitor	HP1b binding inh	JMJD2A Tudor inh	G9a inh
CCOc1ccccc1NC(=O)CSc1ncc2c(n1)-c1ccccc1N(CC)S2(=O)=O	·	0.4%	15.1%	27.6%	-1.6%	-2.3%[59 µM]
O=C(Nc1ccccc1O)c1ccccc1O	-9.8%	-6.3%	12.3%	-1.9%	?	?
CCN(CC)c1ccc(CNc2ccc3c(c2)ncn3CC)cc1	-1.0%	15.8µM*	8.2%	35.5µM*	20µM*	22.4µM*
CN(C)CCCNCC(=O)c1c(-c2ccccc2)n(C)c2ccccc12	-21.1%	21.5%	79.4µM*	?	4.47µM*	57.5%
COC(=O)c1cccc(N2C(=O)c3ccccc3S2(=O)=O)c1	0.2%	8.1%	-3.7%	54.3%	-7.9%	56.2µM*
O=C(CNC1CCCC1)Nc1cc(Cl)ccc1[N+](=O)[O-]	0.0%	56.2µM*	-2.1%	39.8µM*	1µM*	44.7µM*
O=C(CNCc1ccccn1)Nc1ccc([N+](=O)[O-])cc1C(=O)Nc1ccccc1F	-13.6%	17.8µM*	-14.5%	12.6%	44.7µM*	13.2%
COc1ccc(C)cc1NC(=O)c1cnc2ccc(C)cn2c1=O	·	2.7%	2.0%	12.8%	-21.8%	-8.7%[59 µM]
Oc1cccc(C=NN=C2c3ccccc3-c3ccccc32)c1	-0.7%	·	-15.8%	?	44.7µM*	·
O=c1[nH]c2ccccc2nc1C(Cl)c1ccccc1 (configuration not stated)	·	56.2µM*	·	·	·	?
CC(C)C[C@H](NC(=O)NCc1ccccc1Cl)C(=O)O	-1.5%	9.1%	-6.0%	35.0%	-7.7%	2.0%[59 µM]
CCN(C[C@H]1N[C@@](Cc2ccccc2)(C(=O)OC)[C@H]2C(=O)N(C)C(=O)[C@@H]12)C(=O)COc1ccccc1	-13.8%	·	-0.8%	9.9%	-18.8%	·
Cc1ccc(C(=O)NCCC(=O)Nc2ccccc2C)cc1	-8.5%	-15.8%	-2.7%	25.5%	-6.5%	·
CCN=c1scc(-c2ccccc2)n1/N=C/c1ccccn1	-10.5%	14.1µM*	-4.6%	?	28.2µM*	?
COC(=O)[C@@]1(Cc2ccc(OC)cc2)[C@H]2c3cc(C(=O)N(C)C)[nH]c3C[C@H]2CN1C(=O)c1ccccc1	-1.6%	56.2µM*	-8.3%	13.1%	-29.8%	50.1µM*
Clc1ccc(-c2nc(/C=N/N3CCOCC3)c3ccccn23)cc1	-8.4%	·	-25.4%	-12.2%	?	28.2µM*
O=C(O)CCNc1cc(N2CCN(C(=O)c3ccco3)CC2)c2noc3c2c1C(=O)c1ccccc1-3	48.8%	12.6µM*	?	?	17.8µM*	10µM*
Oc1cccc(Nc2cc(-c3ccccc3)ncn2)c1	·	50.1µM*	4.5%	31.3%	-35.1%	?
Cn1c(-c2ccccc2)cnc1NCc1ccc(F)cc1	0.5%	?	0.2%	?	35.5µM*	·
COc1ccc(NC(=S)N2CCc3ccccc32)cc1OC	-2.3%	?	-20.8%	10.1%	-24.1%	50.1µM*
Cc1cc(C(=O)Nc2ncn[nH]2)ccc1[N+](=O)[O-]	0.7%	50.1µM*	-1.5%	53.5%	-24.5%	-6.7%[59 µM]
NC(=S)Nc1nc2ccccc2[nH]c1=O	·	?	·	·	·	7.94µM*
Cc1ccc(Nc2nc(N)c([N+](=O)[O-])c(NCc3ccco3)n2)cc1	-4.0%	-9.8%	-8.6%	21.3%	-20.9%	16.5%[59 µM]
CN(C)c1ccc(N=Nc2ccccc2C(=O)OCC(=O)N(C)c2ccccc2)cc1	1.0%	10µM*	16.2%	?	12.6µM*	8.91µM*
COc1cccc(NC(=O)CN(C)C(=O)CC(C)c2ccccc2)c1 (configuration not stated)	-10.1%	-10.4%	0.7%	31.5%	-13.7%	6.5%
SMILES	PLK1 PBD inh	BAZ2B block	VDR inhibitor	HP1b binding inh	JMJD2A Tudor inh	G9a inh
O=C(NCCc1ccccc1)c1ccc(CSc2nc3ccncc3n2Cc2ccccc2F)cc1	·	-4.3%	?	52.2%	-16.4%	?
CCC(C)C(NC(=O)c1ccccc1NC(=O)c1ccco1)C(=O)O (configuration not stated)	-4.9%	-1.4%	-8.7%	26.5%	-18.5%	?
CC(C)(C)c1ccc(C(=O)NCC(=O)OC(C(=O)Nc2cc(C(F)(F)F)ccc2Cl)c2ccccc2)cc1 (configuration not stated)	·	·	·	·	-20.5%	·
CC1(NC(=O)Cn2cc(C(F)(F)F)ccc2=O)CCS(=O)(=O)C1 (configuration not stated)	-10.5%	-2.5%	-18.0%	28.0%	-6.8%	15.4%[59 µM]
COc1ccc(CNC(=O)C[C@H]2C[C@H](C(=O)N3CCOCC3)[C@@]3(CCC4CCCC4)c4[nH]c5cc(CCC(=O)N(C)C)ccc5c4CCN3C2=O)cc1OC	-6.6%	·	11.7%	13.1%	-20.5%	·
COC(=O)c1c(NC(C)=O)sc(Cc2ccccc2)c1C	-10.1%	0.2%	-9.5%	31.5%	7.9%	20.2%
O=C(NCc1ccccn1)Nc1ccccc1F	-4.0%	-6.3%	-2.7%	40.6%	-7.1%	·
O=C(/C=C/[C@H]1O[C@@H](n2cnc3c(NC(=O)c4ccccc4)ncnc32)[C@H](O)[C@@H]1O)NCc1ccco1	-2.6%	·	·	·	·	·
O=C(CNCc1cccs1)Nc1ccc(N2CCCCCC2)cc1	-6.4%	22.4µM*	2.3%	25.1µM*	22.4µM*	8.91µM*
O=C(CSCc1cnn(-c2ccccc2)c1-n1cccc1)N1CCN(Cc2ccccc2)CC1	1.7%	?	7.7%	-15.1%	?	39.8µM*
CCCOC(=O)c1c(NC(=O)CCC(=O)O)sc2c1CCCCC2	-14.3%	-26.8%	-17.8%	3.4%	-4.2%	50.1µM*
Fc1ccc(CN2CCSCC2)cc1F	-3.0%	?	-4.3%	?	3.98µM*	31.6µM*
O=C(Nc1cccc2ccccc12)c1ccccc1NS(=O)(=O)c1cccc2cccnc12	-10.5%	-1.0%	9.4%	12.2%	-15.7%	?
Cc1cc(C)cc(Cn2cc(CN3CC(N4CCSCC4)CS3(=O)=O)nn2)c1 (configuration not stated)	-16.7%	·	·	·	·	·
CN(C)c1ccc(-c2cccc(C3CC=CC4C3C(=O)N(Cc3ccccc3)C4c3ccc(C(F)(F)F)cc3)c2)cc1 (configuration not stated)	-14.4%	-37.6%	-4.6%	-8.7%	?	?
COc1ccccc1/C=C/C=N/n1c(-c2ccc(C)cc2)n[nH]c1=S	-25.9%	-27.6%	-21.9%	-19.0%	-31.2%	?

Assay outcomes (PubChem BioAssay)
